# According to PubChem BioAssay AID463173 (ICCB-Longwood Screening Facility, Harvard Medical School, 2010):
# In all, about 52,000 compounds went through this assay and about 4,300 (8.3%) were called active. No stated cut-off is given here; in the data, active means survival mostly below about 52% (no sharp cut-off); inactive means mostly above about 56%. Many of the other results were omitted from the sample, so actives are more common in it than they were.
# Test system: DeltatarO mutant
# Assay: S. aureus survival, RN4220 and DeltatarO strains – OD600, teichoic acid synthesis inhibitors, primary screen (AID 463173)
# Details: S. aureus RN4220 wild type/DeltatarO growth, OD600, 18 h, hits give low values, screened at 18.75 µg/mL (by protocol)
row,Compound,survival
1,Cc1ccc(-c2nn3c(-c4ccccc4)nnc3c3ccccc23)cc1,86% (inactive)
2,Cc1cccc(N2CCN(C(=O)C3CCCN(S(=O)(=O)c4ccc5c(c4)oc(=O)n5C)C3)CC2)c1C (stereo not given),84% (inactive)
3,CCOc1ccc(-c2nnc(SCC(=O)Nc3cccc(OC)c3)nc2-c2ccc(OCC)cc2)cc1,0% (active)
4,O=C(Cn1c(=O)c2cccn2c2ccc(F)cc21)N1CCN(c2ccccc2F)CC1,56% (inactive)
5,C=CCNC(=O)c1cc2sccc2n1Cc1ccccc1,85% (inactive)
6,O=C(CC(c1cccs1)N1Cc2ccccc2C1=O)Nc1ccc(F)c(Cl)c1 (stereo not given),83% (inactive)
7,COc1ccc(CNC(=O)C2CCN(c3nc4ccccc4[nH]3)CC2)cc1OC,55% (inactive)
8,O=C(Nc1cccc(-c2nc3cc(Cl)ccc3o2)c1)c1cc([N+](=O)[O-])ccc1N1CCOCC1,40% (active)
9,CCN1C(=O)C2(c3ccccc31)c1c(oc3ccc(F)cc3c1=O)C(=O)N2CCCOC (stereo not given),64% (inactive)
10,CCOc1cc(CNC(=O)C2CCN(c3nc4ccccc4[nH]3)CC2)cc(OCC)c1OCC,20% (active)
11,COc1ccc(OCc2nc3ccccc3n2C(C)c2ccccc2)cc1 (stereo not given),-15% (active)
12,O=C(Nc1ccc(F)cc1)C1CCN(c2nc3ccccc3n3cccc23)CC1,75% (inactive)
13,Cc1cc(OC(C)C(=O)N(Cc2ccco2)Cc2ccco2)cc(C)c1Cl (stereo not given),35% (active)
14,CCCOc1ccc(NC(=O)CC2C(=O)N(c3ccc(C)cc3)C(=O)N2C(C)C)cc1 (stereo not given),128% (inactive)
15,Cc1ccc(-c2noc(CSc3nnc(C)n3-c3ccc(C)c(C)c3)n2)cc1,75% (inactive)
16,Cc1ccc(C)c(NC(=O)CSc2nc(-c3ccccc3Cl)nc3c2Cc2c(CO)cnc(C)c2O3)c1,118% (inactive)
17,CCOc1ccccc1NC(=O)Cn1c(=O)n(Cc2nc(C)no2)c(=O)c2ccccc21,81% (inactive)
18,CCN(CC)c1ccc(-n2nc3cc(C)c(NC(C)=O)cc3n2)cc1,92% (inactive)
19,CCc1c(C)sc2c1CCN(Cc1ccccc1F)C2c1ccccc1 (stereo not given),102% (inactive)
20,CCOc1ccccc1NC(=O)C(CC)Sc1nc2ccncc2[nH]1 (stereo not given),122% (inactive)
21,Cc1c(C(=O)N(Cc2ccccc2F)C2CCS(=O)(=O)C2)oc2ccccc12 (stereo not given),84% (inactive)
22,COC(=O)c1nnn(-c2ccc(Br)cc2)c1C(=O)OC,79% (inactive)
23,N#Cc1c2c(c(-c3ccccc3)[nH]c1=S)CCCC2,91% (inactive)
24,C[n+]1ccn(CC(=O)c2ccccc2)c1,78% (inactive)
25,COc1ccc(-n2ccnc(NCCc3ccc(S(N)(=O)=O)cc3)c2=O)cc1,66% (inactive)
26,CCC(=O)N1CCc2cc(Br)cc(S(=O)(=O)CCC(=O)NCCc3ccc(Cl)cc3)c21,70% (inactive)
27,Cc1[nH]c2ccccc2c1Cc1nnc(SCC(N)=O)n1Cc1ccco1,99% (inactive)
28,CCc1ccc(CNCc2c(C(=O)O)n(Cc3ccc(C)cc3)c3cc(C)ccc23)cc1,14% (active)

row,Compound,survival
1,CC(C)COc1ccc(C(=O)NCC2OCCc3ccccc32)cc1 (stereo not given),51% (inactive)
2,Cc1ccc(-n2c(SCC(=O)Nc3cccc(C)c3)nc3c(oc4ccccc43)c2=O)cc1,99% (inactive)
3,O=C(Cn1c(=O)n(-c2ccc(Cl)cc2)c(=O)c2c3c(sc21)CCCCC3)Nc1cccc(Cl)c1,84% (inactive)
4,O=C1OC(C(=O)Nc2cccc(Br)c2)Cc2ccccc21 (stereo not given),54% (inactive)
5,CCc1ccc(NC(=O)Cc2c(C(=O)O)c(C)cn2C)cc1,87% (inactive)
6,Cc1cc(C)cc(NC(=O)C2CCC(CNS(=O)(=O)c3ccc4c(c3)C(C)(C)C(=O)N4C)CC2)c1 (stereo not given),102% (inactive)
7,COc1ccc(NC(=O)COc2ccc(S(=O)(=O)NC3CCCCC3)cc2)c(OC)c1,66% (inactive)
8,COc1ccc(CCN2C(=O)N(c3ccc(F)cc3)C(=O)C2CC(=O)Nc2ccc(OC)cc2)cc1 (stereo not given),67% (inactive)
9,CC(C)c1cc(C(=O)NC(C)c2ccccc2)no1 (stereo not given),50% (inactive)
10,O=C(CSc1nc2c([nH]c3ccccc32)c(=O)n1-c1ccc(F)cc1)NCc1ccco1,81% (inactive)
11,CCOC(=O)c1cccc(NC(=O)c2ccc3c(Cl)c4c(nc3c2)CCC4)c1,41% (active)
12,COc1ccc(-c2noc(=O)n2Cc2ccccc2)cc1,75% (inactive)
13,CCc1nn2c(-c3ccccc3OC)ccnc2c1-c1ccccc1,0% (active)
14,Cc1ccc(C)c(OCC(=O)Nc2ccc(S(=O)(=O)Nc3onc(C)c3C)cc2)c1C,165% (inactive)
15,CC(C(=O)Nc1ccccc1)n1nnc2sc3c(c2c1=O)CCCC3 (stereo not given),61% (inactive)
16,N#Cc1c(-n2ncnc2-c2cccc(Br)c2)sc2c1CCCCC2,23% (active)
17,COC(=O)c1ccc(CSc2nc3c([nH]c4ccccc43)c(=O)n2-c2ccc(Cl)cc2)o1,112% (inactive)
18,Cc1nn(C(=O)c2ccc(Cl)cc2)c(C)c1S(=O)(=O)N1CCOCC1,91% (inactive)
19,CCC1=Nc2cc(C(=O)NC3CCCC3)ccc2Sc2ccc(Cl)cc21,58% (inactive)
20,CC(=O)c1cccc(NC(=O)CN2C(=O)c3ccccc3Sc3ncccc32)c1,95% (inactive)
21,CC(=O)c1ccc(NC(=O)Cn2cnc3nc4c(cc3c2=O)CC(C)CC4)cc1 (stereo not given),60% (inactive)
22,CCCCn1cc(S(=O)(=O)c2ccc(C)c(C)c2)c(=O)c2cc(F)c(N3CCN(C)CC3)cc21,101% (inactive)
23,CCOC(=O)c1c(NC(=O)COc2ccc(C(C)(C)C)cc2)sc2c1CCCC2,75% (inactive)
24,CCOC(=O)c1c(NC(=O)COc2c(C)cc(Cl)cc2Cl)sc2c1CCCC2,53% (inactive)
25,Cc1cc(C)c2c(=O)cc(C(=O)Nc3sc4c(c3C#N)CCCC4)oc2c1,12% (active)
26,COC(=O)c1cc2sc(C)cc2n1Cc1nc(-c2ccc(C)cc2)oc1C,109% (inactive)
27,COc1ccc(C2CC(=O)Nc3c2c(=O)[nH]c2nc4ccccc4n32)cc1OC (stereo not given),133% (inactive)
